# Screening results as filed in PubChem BioAssay.
# Gli-Sufu block: Gli-Sufu pathway antagonism; inhibition, % at 5 µM; 0.74% of 340,000 active; Sufu-KO-LIGHT fibroblasts, Gli luciferase reporter luminescence;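 active = inhibition above about 55%, limit read from the data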;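 note: 0% = DMSO-treated cells and 100% = wells with medium but no cells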
# EBV LMP1 NFkB: Epstein-Barr LMP1 NF-kappaB reporter inhibition; AID 504558; inhibition, % at 12.5 µM; 0.69% of 350,000 active; LMP1-induced NF-kappaB luciferase reporter cells, luminescence; in the data active = inhibition above about 41%;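 note: 0% = neutral control wells and 100% = reference inhibitor control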
# 697 NFkB inh: lowers PMA/ionomycin-induced NF-kB signal in 697 B cells; 697 B-cell NF-kB luciferase reporter, 16 h; inhibition, % at 4 µM; 0.33% of 330,000 active; AID 435022; in the data active = inhibition above about 35%
# Shn3 3UTR inh: reduces Shn3 3'UTR luciferase signal in osteoblasts; inhibition, % at 12.5 µM; 0.52% of 360,000 active; AID 588674; Clone20 osteoblast Shn3 3'UTR firefly luciferase, 24 h;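 active = mean inhibition of at least 75% with every replicate also reaching 75%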;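 note: 0% = median of neutral control wells and 100% = pilot-screen positive control compound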
# TRPM1 prom inh: reduces MITF-dependent TRPM1 promoter luciferase signal; SK-MEL-5 TRPM1 promoter luciferase, 24 h; inhibition, % at 12.5 µM; 0.83% of 330,000 active;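 active = mean inhibition across replicates of 60% or more, whatever share of single replicates reaches that level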
# Jurkat NFkB inh: inhibitors of the PMA/ionomycin-induced NF-kB reporter in Jurkat cells | 0.53% of 330,000 active | inhibition, % at 4 µM | PMA/ionomycin-induced NF-kB luciferase reporter, luminescence; in the data active = inhibition above about 50%
# Gli antag conf: Gli-SUFU antagonism confirmation, single concentration; shares compounds with Gli-Sufu block; AID 602428; Sufu-KO-LIGHT cells, Gli luciferase reporter, luminescence; inhibition, % at 5 µM; 40% of 2,500 active;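 active = mean inhibition at 5 µM reaching about 45%, limit read from the data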;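 note: plate controls were DMSO-treated cells for no effect and wells lacking cells for full effect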
# Gli cytotox: counter-screen for Gli-SUFU antagonists: cytotoxicity. AID 651994. cytotoxicity, % at 5 µM. Sufu-KO-LIGHT cells cytotoxicity, ATP luminescence. 32% of 2,500 active. shares compounds with Gli-Sufu block;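 active = mean cytotoxicity at 5 µM above about 25%, limit read from the data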;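 note: cells exposed to compound overnight for roughly 16 to 18 hours; plate controls were DMSO wells with cells for no effect and medium without cells for full effect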
# Wnt3a counter: inhibits Wnt3a reporter, counter-screen for Gli-SUFU antagonists | shares compounds with Gli-Sufu block | Wnt-LIGHT cells, Wnt3a-driven luciferase reporter, luminescence | inhibition, % at 6.25 µM | 20% of 2,500 active | AID 651995;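 active = mean inhibition above about 25%, limit read from the data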
# * = called active by the depositor; ? = inconclusive; . = no result shown. This is a sample that favours compounds with a hit; in the whole collection about 2.3% have one here.
SMILES,Gli-Sufu block,EBV LMP1 NFkB,697 NFkB inh,Shn3 3UTR inh,TRPM1 prom inh,Jurkat NFkB inh,Gli antag conf,Gli cytotox,Wnt3a counter
Cc1ccc(S(=O)(=O)N2C[C@@H]3CCCC[C@@H]3[C@@H](C)[C@H]2c2cn(Cc3ccccc3)c3ncccc23)cc1,78.5*,26.2,13.4,88.8*,45.5,.,85.8*,39.9*,32.6*
O=C(c1ccco1)N1CCN(C(c2ccc(F)cc2)c2nnnn2CC2CCCO2)CC1 (stereo not drawn),-3.2,-0.1,12.3,-50.7,-5.7,2.2,.,.,.
CCOc1ccccc1NC(=O)COC(=O)c1ccc(S(=O)(=O)N2CCCC2)cc1,-9.9,2.5,6.4,-7.2,1.8,5.7,.,.,.
O=C(C(=O)c1cccnc1)c1cccnc1,17.2,1.0,2.3,14.8,-2.7,17.8,.,.,.
CC(C)(C)c1ccc(S(=O)(=O)NCC(=O)Nc2ccc(-c3nc4ccccc4s3)cc2)cc1,-17.7,-17.9,-156.8,-44.8,-56.7,-30.8,.,.,.
O=c1c2c([nH]c3ccccc13)CCC2,60.0*,-4.1,15.1,29.0,0.1,4.3,29.9,6.0,5.5
Cc1ccc(NS(=O)(=O)c2cc([N+](=O)[O-])ccc2NNC(=S)Nc2cc(C)ccc2C)c(C)c1,62.3*,15.8,-7.5,73.8,36.5,10.9,50.8*,4.2,61.8*
COCCC1CCCCN1C(=O)c1cc(COc2ccc(-n3cncn3)cc2)on1 (stereo not drawn),58.1*,19.4,-20.8,84.6,21.3,31.6,67.5*,23.1,39.9*
COc1ccc(C2CC(C(F)(F)F)n3nc(CO)c(Cl)c3N2)cc1OC (stereo not drawn),92.0*,-3.3,-23.1,-4.6,4.0,-6.9,15.7,16.3,6.3
O=C(c1cc2nc(-c3ccc(F)cc3)cc(C(F)(F)F)n2n1)N1CCCCC1c1cccnc1 (stereo not drawn),67.0*,4.7,-59.5,89.7*,39.5,27.7,63.8*,31.9*,22.0
CC(C)c1c(C(=O)N/N=C/c2ccc3c(c2)OCO3)nnn1-c1nonc1N,-9.3,-0.1,10.6,-17.6,-17.1,12.7,.,.,.
O=S(=O)(c1ccccc1)N1CCN(c2nc(-c3cccnc3)nc3ccccc23)CC1,9.7,-7.0,5.7,8.0,-18.4,0.9,.,.,.
CCN(CC)C(=O)c1oc2ccc(S(=O)(=O)N3CC(C)CC(C)C3)cc2c1C (stereo not drawn),63.0*,8.4,-8.9,90.6*,31.6,32.2,62.3*,22.9,43.8*
CCC(=O)c1ccc(O)cc1,3.3,-1.4,-7.9,-20.9,-1.2,-1.0,.,.,.
CCOC(=O)N1CCN(C(=O)CS(=O)(=O)Cc2nc(-c3ccccc3F)oc2C)CC1,57.4*,1.8,-37.7,?,6.7,-5.2,24.4,27.8*,-6.2
COc1ccc(C(=O)N/C(=C/c2ccccc2F)C(=O)NCCN2CCOCC2)cc1OC,70.8*,-9.0,-40.9,4.6,9.6,-29.0,23.4,9.6,-4.1
Cc1c(C(=O)N2CCCCCC2)c(S(=O)(=O)Nc2ccccc2F)c(C)n1C,51.2,1.7,-33.3,-6.7,-3.3,-11.5,24.2,20.2,8.2
O=C(c1cc(COc2cccc(C(F)(F)F)c2)on1)N1CCC(c2ccncc2)CC1,50.5,19.5,-57.2,80.0,-1.1,17.2,61.5*,37.4*,-77.2
Cc1ccc(C(=O)c2cc([N+](=O)[O-])ccc2N2CC(C)OC(C)C2)cc1 (stereo not drawn),6.8,4.6,-52.1,4.3,32.0,45.9,.,.,.
CC1(C(=O)NS(=O)(=O)c2ccc(Cl)cc2)CCN1C(=O)CC1CC1 (stereo not drawn),.,.,.,-9.0,.,.,.,.,.
COc1ccc(-c2noc(CCCC(=O)N3CCN(c4cc(C)ccc4C)CC3)n2)cc1,7.4,-25.0,-40.3,-49.9,-62.7,.,.,.,.
CCOC(=O)c1oc2ccccc2c1NC(=O)C1CCCCC1,97.1*,-1.7,0.2,16.3,-4.4,-4.4,23.9,19.0,-9.2
CC1(C)CC(N2CCCCC2)=CC(=[N+]2CCCCC2)C1,83.7*,12.7,-8.0,?,56.6,43.6,87.2*,46.5*,47.6*
CCNC(=O)C1CCN(S(=O)(=O)c2ccc(F)cc2)CC1,3.1,-9.6,8.3,-8.7,0.3,-8.0,.,.,.
Cc1ccc(C(=O)c2ccccc2C(=O)OCC(=O)NCCc2ccc(Cl)cc2Cl)cc1,-5.3,1.3,-15.6,19.9,2.4,0.1,.,.,.
SMILES,Gli-Sufu block,EBV LMP1 NFkB,697 NFkB inh,Shn3 3UTR inh,TRPM1 prom inh,Jurkat NFkB inh,Gli antag conf,Gli cytotox,Wnt3a counter
O=C(c1ccccc1)c1ccc(OCCOCCN2CCN(Cc3ccccc3)CC2)cc1,68.0*,24.0,3.5,70.1,9.5,13.2,19.9,11.3,-38.2
O=C1CC(c2cccnc2)c2cc3c(cc2N1)OCO3 (stereo not drawn),2.8,-1.3,-0.6,10.6,-2.6,1.9,.,.,.
CC(OC(=O)c1ccc2ccccc2c1)C(=O)N(C)Cc1ccccc1 (stereo not drawn),-0.9,-4.8,11.3,0.6,-10.1,-1.7,.,.,.
CC1CCCCN1c1ncnc(N)c1[N+](=O)[O-] (stereo not drawn),-16.4,22.2,-0.6,14.2,-7.5,-4.7,.,.,.
CCCN1CCC(=O)N([C@H](CSc2ccc(C)cc2)Cc2ccccc2)CC1,29.9,8.2,19.0,10.9,-12.6,6.8,.,.,.
COc1cc(OC)c(OC)cc1CNC(=O)c1cccc(S(=O)(=O)N2CCc3ccccc3C2)c1,65.8*,25.6,12.3,?,26.4,45.3,63.6*,35.5*,25.4*
CCCCN1CCc2c(c3ccccc3n2Cc2ccccc2)C1,60.1*,-18.8,0.9,28.2,-8.0,11.7,35.2,0.6,-31.1
OC(CN1CCCCCC1)CN(c1ccccc1)c1ccccc1 (stereo not drawn),51.9,7.9,-8.7,33.6,1.6,15.5,16.3,11.8,-30.1
CC(C)C(=O)N1CCN(c2ccccc2NC(=O)COc2ccc(C3CCCCC3)cc2)CC1,7.8,1.6,-27.3,-17.8,-0.4,10.1,.,.,.
CCN(Cc1ccncc1)C(=O)c1cc(COc2ccc(F)cc2F)on1,50.8,2.5,-29.9,23.3,-9.2,0.6,31.7,-8.0,-22.5
O=c1ccc(-c2ccc(S(=O)(=O)NCC3CCN(Cc4cccc(F)c4)CC3)s2)n[nH]1,59.2*,7.3,1.3,-5.5,-11.8,-21.4,12.5,21.9,-4.8
Cn1c2ccccc2c(=O)c2ccc(C#Cc3ccc(N)cc3)cc21,4.8,1.6,-31.0,28.3,-21.4,-20.4,.,.,.
CN(C1=C(N2CCOCC2)C(=O)c2ccccc2C1=O)c1ccccc1,19.8,7.6,-11.5,6.1,52.2,-17.9,.,.,.
CCc1nc2c(OCc3ccccc3)cccn2c1N(C)C(=O)c1ccc(OC)cc1,.,.,.,3.3,.,.,.,.,.
CCN(CC)c1ccc(CNc2nc3ccccc3n2CCN2CCCCC2)cc1,67.2*,1.4,-41.4,92.4*,-1.3,9.8,41.5,23.2,16.1
